Results taken from PubChem BioAssay.
Calls of active or inactive are those of the source. Unless noted, the rule behind the calls is not given here.

How the values were obtained:
[1] = resazurin metabolic signal in HepG2 cells – cell-based, resazurin fluorescence, 24 h, PK04 Diversity Set, profiling panel (AID 1172); details: HepG2 viability, higher = more signal
[2] = budding yeast growth changes without added modifier – OD600, strain BY4716, 24 h, basal condition, primary screen (AID 1173); details: S. cerevisiae BY4716 growth, OD600, 24 h; higher = more signal, called active from +8 up or from −8 down
[3] = viability profiling in MM1S myeloma cells – cell-based, resazurin fluorescence, basal, 24 h, PK04 Diversity Set, profiling panel (AID 1174); details: higher = more signal, called active from +8 up or from −8 down;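 note: MM1S multiple myeloma cell line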
[4] = molecular target: Dihydroorotate dehydrogenase (quinone), mitochondrial (Plasmodium falciparum (isolate 3D7)) (UniProt Q08210); assay: inhibition of P. falciparum DHODH – biochemical, C-terminal His tag, absorbance 600 nm, primary screen (AID 1175); details: PfDHODH enzyme, DCIP absorbance 600 nm; higher = more signal, called active from +8 up or from −8 down;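 note: recombinant parasite enzyme with a five histidine tag at its C terminus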
[5] = inhibition of PAO1 biofilm formation – strain PAO1, LB-PBS medium, absorbance 600 nm, primary screen (AID 1176); details: P. aeruginosa PAO1 growth/biofilm, A600, 12 h; higher = more signal
[6] = growth modulation of vineyard yeast isolate – strain RM11-1a, OD600, basal, 24 h, primary screen (AID 1177);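 note: cultures grown under basal conditions with no added stressor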; details: S. cerevisiae RM11-1a growth, OD600, 24 h; higher = more signal, called active from +8 up or from −8 down
[7] = growth of efflux-deficient E. coli DRC39 – strain DRC39, OD650, 24 h, E. coli filamentation inducers, primary screen (AID 1178);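 note: growth measured as culture turbidity by optical density at 650 nm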; details: E. coli DRC39 acrAB, higher = more signal, called active from +8 up or from −8 down
[8] = growth of efflux-deficient E. coli DRC39 – strain DRC39, OD650, 48 h, E. coli filamentation inducers, primary screen (AID 1179);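 note: screen aims at cell division blockers that make cells filament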; details: E. coli DRC39 delta-acrAB growth, higher = more signal, called active from +8 up or from −8 down
[9] = viability profiling in RPMI8226 myeloma cells – cell-based, resazurin fluorescence, basal, 24 h, PK04 Diversity Set, profiling panel (AID 1180); details: higher = more signal;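 note: RPMI8826 multiple myeloma cell line at 5000 cells per well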
[10] = molecular target: E3 ubiquitin-protein ligase XIAP (Homo sapiens) (UniProt P98170); assay: small molecules binding XIAP protein – biophysical, small-molecule microarray, fluorescence 635 nm, primary screen (AID 1181); details: higher = more signal;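 note: score merges 667 nm emission and signal to noise over triplicate slides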
[11] = system: XIP peptide (Xip251-270) binding; assay: XIP fragment 251-270 binding compounds – biochemical, small-molecule microarray, fluorescence 635/667 nm, 0.1 µg/mL protein, primary screen (AID 1182); details: fluorescent protein binding, 635 nm, higher = more signal, called active from +8 up or from −8 down
XIP peptide (Xip251-270) = assay: compounds binding XIP fragment 251-270 – biochemical, small-molecule microarray, fluorescence 635/667 nm, 0.5 µg/mL protein, primary screen (AID 1183); details: fluorescence 635 nm, higher = more signal
[12] = blood-stage malaria parasite viability loss – strain 3D7, DAPI fluorescence, 100 nL, primary screen (AID 1184);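 note: parasites grown inside human red blood cells in medium with human serum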; details: P. falciparum 3D7 growth, 3 d, higher = more signal
[13] = molecular target: Homeobox protein Hox-A13 (Mus musculus) (UniProt Q62424); assay: disruptors of Hoxa13 oligonucleotide interaction – biochemical, fluorescence polarization, labeled oligonucleotide, primary screen (AID 1185); details: Hoxa13:DNA binding, 15 min, higher = more signal, called active from +8 up or from −8 down
[14] = blockers of DNA damage checkpoint Chk1 activation – imaging, HeLa, hydroxyurea, phospho-Chk1 antibody, percent positive cells, primary screen (AID 1186); details: hydroxyurea-induced phospho-Chk1 immunofluorescence imaging, higher = more signal
[15] = blockers of DNA damage checkpoint Chk1 activation – imaging, HeLa, hydroxyurea, phospho-Chk1 nuclear intensity, primary screen (AID 1187); details: hydroxyurea-induced phospho-Chk1 immunofluorescence imaging, higher = more signal

Chain of Homeobox protein Hox-A13 (Mus musculus) (Q62424 whole entry, looked up): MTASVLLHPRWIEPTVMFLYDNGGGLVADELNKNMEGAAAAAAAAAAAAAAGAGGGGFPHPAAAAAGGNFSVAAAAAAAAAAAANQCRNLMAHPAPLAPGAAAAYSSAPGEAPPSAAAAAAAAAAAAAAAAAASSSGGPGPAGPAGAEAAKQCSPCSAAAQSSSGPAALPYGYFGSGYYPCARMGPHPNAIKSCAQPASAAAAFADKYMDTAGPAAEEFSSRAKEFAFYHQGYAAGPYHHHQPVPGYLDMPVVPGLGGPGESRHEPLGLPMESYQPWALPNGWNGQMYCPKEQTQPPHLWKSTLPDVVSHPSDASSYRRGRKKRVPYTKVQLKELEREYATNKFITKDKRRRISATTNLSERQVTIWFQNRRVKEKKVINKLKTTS
Chain of Dihydroorotate dehydrogenase (quinone), mitochondrial (Plasmodium falciparum (isolate 3D7)) (Q08210 whole entry, looked up): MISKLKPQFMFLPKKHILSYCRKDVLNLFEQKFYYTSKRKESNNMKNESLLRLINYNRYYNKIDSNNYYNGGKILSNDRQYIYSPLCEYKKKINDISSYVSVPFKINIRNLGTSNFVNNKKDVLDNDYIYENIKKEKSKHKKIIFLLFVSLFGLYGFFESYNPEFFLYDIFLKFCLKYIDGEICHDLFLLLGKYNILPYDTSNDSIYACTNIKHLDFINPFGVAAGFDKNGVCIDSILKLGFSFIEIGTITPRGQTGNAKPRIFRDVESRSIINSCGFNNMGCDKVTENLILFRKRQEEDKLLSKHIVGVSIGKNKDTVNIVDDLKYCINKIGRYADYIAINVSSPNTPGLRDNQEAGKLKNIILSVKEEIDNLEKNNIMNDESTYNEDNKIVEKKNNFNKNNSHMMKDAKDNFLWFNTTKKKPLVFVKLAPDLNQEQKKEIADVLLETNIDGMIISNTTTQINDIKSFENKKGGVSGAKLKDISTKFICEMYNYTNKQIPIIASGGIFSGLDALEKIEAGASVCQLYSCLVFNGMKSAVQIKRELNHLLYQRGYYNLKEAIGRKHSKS
Chain of E3 ubiquitin-protein ligase XIAP (Homo sapiens) (P98170 whole entry, looked up, the tested form may be a part): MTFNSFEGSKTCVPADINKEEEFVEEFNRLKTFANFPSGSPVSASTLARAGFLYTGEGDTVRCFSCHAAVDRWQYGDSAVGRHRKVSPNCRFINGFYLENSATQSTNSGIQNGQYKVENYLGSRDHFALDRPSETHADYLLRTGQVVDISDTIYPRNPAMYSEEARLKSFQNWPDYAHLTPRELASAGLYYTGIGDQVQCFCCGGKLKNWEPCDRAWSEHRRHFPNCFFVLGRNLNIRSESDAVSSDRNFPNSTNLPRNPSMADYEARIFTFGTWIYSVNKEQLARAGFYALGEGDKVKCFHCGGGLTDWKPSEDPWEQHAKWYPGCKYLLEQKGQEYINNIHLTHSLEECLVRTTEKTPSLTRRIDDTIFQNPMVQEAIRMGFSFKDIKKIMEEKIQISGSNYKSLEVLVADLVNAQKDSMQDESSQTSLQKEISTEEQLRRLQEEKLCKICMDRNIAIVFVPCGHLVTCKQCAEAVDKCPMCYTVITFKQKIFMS

Question: Which z-score [1] does the source give for `COCCOC(=O)N1C(=O)[C@@]2(c3cc(C#CCCO)ccc31)[C@H](C(=O)N1CCc3cc(OC)c(OC)cc3C1)[C@H]1C(=O)O[C@H](c3ccccc3)[C@H](c3ccccc3)N1[C@@H]2c1ccc(O)cc1` here?
Answer: 0.0444

Question: What about the z-score [2] of the same compound?
Answer: -0.253 (inactive)

Question: And the z-score [3]?
Answer: -0.419 (inactive)

Question: And the composite z-score [4]?
Answer: -0.268 (inactive)

Question: And the z-score [5]?
Answer: 0.875 (inactive)

Question: And the z-score [6]?
Answer: 2.12 (inactive)

Question: And the z-score [7]?
Answer: 0.316 (inactive)

Question: What about the z-score [8] of the same compound?
Answer: 0.884 (inactive)

Question: What about the z-score [9] of the same compound?
Answer: -0.368

Question: And the composite z-score [10]?
Answer: -0.0812

Question: What about the composite z-score [11] of the same compound?
Answer: 1.55 (inactive)

Question: What about the composite z-score (XIP peptide (Xip251-270)) of the same compound?
Answer: 0.798

Question: And the z-score [12]?
Answer: -0.439

Question: What about the z-score [13] of the same compound?
Answer: -2.01 (inactive)

Question: And the z-score [14]?
Answer: -0.463 (inactive)

Question: And the z-score [15]?
Answer: -0.656 (inactive)

Question: With `CC(C)(C)OC(=O)CC[C@@]12N=C(c3ccc(OCCCO)cc3)O[C@@H]1c1ccccc1N(CCS(=O)(=O)c1ccccc1)C2=O` as the compound, how does the z-score [1] read?
Answer: -0.223

Question: And the z-score [2]?
Answer: 0.508 (inactive)

Question: What about the z-score [3] of the same compound?
Answer: -1.95 (inactive)

Question: What about the composite z-score [4] of the same compound?
Answer: -0.298 (inactive)

Question: What about the z-score [5] of the same compound?
Answer: 0.218 (inactive)

Question: And the z-score [6]?
Answer: 1.44 (inactive)

Question: And the z-score [7]?
Answer: 1.25 (inactive)

Question: And the z-score [8]?
Answer: 1.56 (inactive)

Question: And the z-score [9]?
Answer: -0.835

Question: What about the composite z-score [10] of the same compound?
Answer: 0.0801

Question: And the composite z-score [11]?
Answer: -0.204 (inactive)

Question: And the composite z-score (XIP peptide (Xip251-270))?
Answer: 0.569

Question: And the z-score [12]?
Answer: -1.7

Question: And the z-score [13]?
Answer: -3.42 (inactive)

Question: What about the z-score [14] of the same compound?
Answer: -0.739 (inactive)

Question: What about the z-score [15] of the same compound?
Answer: -0.767 (inactive)

Question: Which z-score [1] does the source give for `COCCOC(=O)N1C(=O)[C@@]2(c3cc(C#Cc4ccc(OC)cc4)ccc31)[C@H](C(N)=O)[C@H]1C(=O)O[C@H](c3ccccc3)[C@H](c3ccccc3)N1[C@@H]2c1ccccc1OCCO` here?
Answer: -0.483

Question: What about the z-score [2] of the same compound?
Answer: 1.06 (inactive)

Question: What about the z-score [3] of the same compound?
Answer: -2.17 (inactive)

Question: What about the composite z-score [4] of the same compound?
Answer: 0.361 (inactive)

Question: What about the z-score [5] of the same compound?
Answer: 2.94 (inactive)

Question: And the z-score [6]?
Answer: 1.5 (inactive)

Question: What about the z-score [7] of the same compound?
Answer: -0.688 (inactive)

Question: What about the z-score [8] of the same compound?
Answer: -0.469 (inactive)

Question: What about the z-score [9] of the same compound?
Answer: -2.68

Question: And the composite z-score [10]?
Answer: 0.0748

Question: What about the composite z-score [11] of the same compound?
Answer: 1.85 (inactive)

Question: And the composite z-score (XIP peptide (Xip251-270))?
Answer: 0.888

Question: What about the z-score [12] of the same compound?
Answer: -2.04

Question: And the z-score [13]?
Answer: -1.77 (inactive)

Question: What about the z-score [14] of the same compound?
Answer: -0.111 (inactive)

Question: And the z-score [15]?
Answer: -0.559 (inactive)

Question: Which results are given for `COC(=O)c1c(CC[C@@H](CO)NC(=O)N2CCC[C@H]2Cn2cc(-c3ccccn3)nn2)oc(C(C)=O)c1C(=O)OC`?
Answer: z-score [1]: 0.422; z-score [2]: -0.835 (inactive); z-score [3]: 0.608 (inactive); composite z-score [4]: -0.492 (inactive); z-score [5]: -0.252 (inactive); z-score [6]: -1.19 (inactive); z-score [7]: 1.28 (inactive); z-score [8]: 0.835 (inactive); z-score [9]: 0.426; composite z-score [10]: -0.0351; composite z-score [11]: 1.82 (inactive); composite z-score (XIP peptide (Xip251-270)): 0.667; z-score [12]: -1.04; z-score [13]: -2.59 (inactive); z-score [14]: -0.828 (inactive); z-score [15]: -0.692 (inactive)

Question: What does the source list for `C=CCOC(=O)[C@H]1[C@@H]2C(=O)O[C@@H](c3ccccc3)[C@@H](c3ccccc3)N2[C@@H](c2ccc(OCCOC(=O)[C@H]3C[C@H]4C(=O)N[C@@H](CC(C)C)C(=O)N4[C@H]3c3ccc(O)cc3)cc2)[C@]12C(=O)Nc1ccc(I)cc12`?
Answer: z-score [1]: -0.598; z-score [2]: -0.838 (inactive); z-score [3]: -0.491 (inactive); composite z-score [4]: -1.72 (inactive); z-score [5]: 0.379 (inactive); z-score [6]: 0.919 (inactive); z-score [7]: -0.267 (inactive); z-score [8]: 0.276 (inactive); z-score [9]: -0.385; composite z-score [10]: 0.109; composite z-score [11]: 0.626 (inactive); composite z-score (XIP peptide (Xip251-270)): 0.75; z-score [12]: -0.061; z-score [13]: 6.65 (inactive); z-score [14]: 0.293 (inactive); z-score [15]: 0.198 (inactive)

Question: Which results are given for `CN(C)CCCC[C@@H]1NC(=O)[C@H]2C[C@@H](C(=O)NCCCCCNC(=O)CS)[C@@H](c3cccc(OCCO)c3)N2C1=O`?
Answer: z-score [1]: 0.373; z-score [2]: -0.646 (inactive); z-score [3]: -0.212 (inactive); composite z-score [4]: -0.286 (inactive); z-score [5]: 0.643 (inactive); z-score [6]: -0.569 (inactive); z-score [7]: -0.197 (inactive); z-score [8]: -0.32 (inactive); z-score [9]: -0.421; composite z-score [10]: -0.244; composite z-score [11]: 1.2 (inactive); composite z-score (XIP peptide (Xip251-270)): 0.567; z-score [12]: -0.103; z-score [13]: -3.25 (inactive); z-score [14]: -0.244 (inactive); z-score [15]: -0.144 (inactive)

Question: With `CCOC(=O)C[C@H]1[C@H](OC(=O)c2cc3ccccc3oc2=O)[C@@H](NC(=O)C2CCCCC2)c2cc(OCCCO)ccc2N1C(=O)c1ccccc1` as the compound, how does the z-score [1] read?
Answer: -0.687

Question: And the z-score [2]?
Answer: -0.797 (inactive)

Question: What about the z-score [3] of the same compound?
Answer: 0.0797 (inactive)

Question: And the composite z-score [4]?
Answer: -2.85 (inactive)

Question: What about the z-score [5] of the same compound?
Answer: -0.259 (inactive)

Question: What about the z-score [6] of the same compound?
Answer: -0.403 (inactive)

Question: What about the z-score [7] of the same compound?
Answer: 1.65 (inactive)

Question: And the z-score [8]?
Answer: 0.612 (inactive)

Question: And the z-score [9]?
Answer: 0.285

Question: And the composite z-score [10]?
Answer: -0.214

Question: What about the composite z-score [11] of the same compound?
Answer: -0.194 (inactive)

Question: What about the composite z-score (XIP peptide (Xip251-270)) of the same compound?
Answer: 0.327

Question: And the z-score [12]?
Answer: -1.73

Question: What about the z-score [13] of the same compound?
Answer: -3.06 (inactive)

Question: And the z-score [14]?
Answer: 0.895 (inactive)

Question: What about the z-score [15] of the same compound?
Answer: 1.11 (inactive)

Question: For `C#CCN(Cc1ccccc1Br)C(/C=C/c1ccccc1)CO` (centres undefined), which z-score [1] is on record?
Answer: -0.54

Question: And the z-score [2]?
Answer: -6.66 (inactive)

Question: And the z-score [3]?
Answer: 0.862 (inactive)

Question: And the composite z-score [4]?
Answer: 0.34 (inactive)

Question: And the z-score [5]?
Answer: -0.365 (inactive)

Question: And the z-score [6]?
Answer: -1.26 (inactive)

Question: What about the z-score [7] of the same compound?
Answer: 1.1 (inactive)

Question: What about the z-score [8] of the same compound?
Answer: -0.494 (inactive)

Question: And the z-score [9]?
Answer: -0.166

Question: What about the composite z-score [10] of the same compound?
Answer: 0.147

Question: And the composite z-score [11]?
Answer: 1.09 (inactive)

Question: And the composite z-score (XIP peptide (Xip251-270))?
Answer: -0.318

Question: What about the z-score [12] of the same compound?
Answer: -1.02

Question: And the z-score [13]?
Answer: -6.39 (inactive)

Question: What about the z-score [14] of the same compound?
Answer: -0.348 (inactive)

Question: And the z-score [15]?
Answer: -0.323 (inactive)

Question: What does the source list for `NC(=O)[C@@H]1[C@H]2C(=O)O[C@H](c3ccccc3)[C@H](c3ccccc3)N2[C@H](c2ccc(O)cc2)[C@@]12C(=O)Nc1ccc(C#CC3(O)CCCCCC3)cc12`?
Answer: z-score [1]: -0.0265; z-score [2]: -1.32 (inactive); z-score [3]: 0.475 (inactive); composite z-score [4]: -0.387 (inactive); z-score [5]: 0.654 (inactive); z-score [6]: 0.591 (inactive); z-score [7]: -0.84 (inactive); z-score [8]: -0.184 (inactive); z-score [9]: -0.49; composite z-score [10]: -0.113; composite z-score [11]: 0.734 (inactive); composite z-score (XIP peptide (Xip251-270)): 0.458; z-score [12]: 0.907; z-score [13]: -3.37 (inactive); z-score [14]: -0.0527 (inactive); z-score [15]: 0.0812 (inactive)
